Assay outcomes deposited in PubChem BioAssay by National Center for Advancing Translational Sciences (NCATS).
A selection: hits, their analogues and other compounds. The true share with any hit is near 7.5%.
FLuc counter: counter-screen for miR-21 project: firefly luciferase inhibitors or activators. P08659. purified FLuc, Km substrates, luminescence inhibition. Potency, µM (doses to about 57.5 µM), inactives show at the highest dose activity change, negative = inhibition, hits mostly inhibitors. 360,000 tested, 6.9% active. AID 588342;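 also: plate controls were vehicle for no effect and reference inhibitor for full effect; nearly all actives have a fitted effect of over 55% in size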
Target sequence (P08659 whole entry, looked up): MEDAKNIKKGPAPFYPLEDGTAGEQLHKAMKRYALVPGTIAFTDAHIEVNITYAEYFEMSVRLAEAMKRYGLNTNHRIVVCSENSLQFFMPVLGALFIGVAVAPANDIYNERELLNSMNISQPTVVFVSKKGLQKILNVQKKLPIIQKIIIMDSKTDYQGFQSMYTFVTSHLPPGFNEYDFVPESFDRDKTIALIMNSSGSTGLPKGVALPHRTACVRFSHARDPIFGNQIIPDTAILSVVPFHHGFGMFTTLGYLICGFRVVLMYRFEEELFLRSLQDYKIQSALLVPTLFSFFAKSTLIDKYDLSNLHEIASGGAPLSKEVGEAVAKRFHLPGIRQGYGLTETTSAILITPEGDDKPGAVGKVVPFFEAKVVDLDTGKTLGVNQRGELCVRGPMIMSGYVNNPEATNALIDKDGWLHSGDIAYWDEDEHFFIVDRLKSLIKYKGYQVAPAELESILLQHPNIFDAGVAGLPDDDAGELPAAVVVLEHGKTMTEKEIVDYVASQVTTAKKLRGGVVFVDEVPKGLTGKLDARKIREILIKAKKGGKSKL
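Purified P. pyralis luciferase, 10 nM final, with Km-level 10 uM D-luciferin and 10 uM ATP in 50 mM Tris acetate pH 7.5, 10 mM Mg acetate, 0.01% Tween-20, 0.05% BSA; 6-point qHTS titration about 60 µM downward; luminescence read.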
SMN2 splice enh: enhancers of SMN2 splice variant expression | HEK293 SMN2-luciferase splicing reporter, luminescence, 30-36 h | Potency, µM (doses to about 46.1 µM), without a hit: top-dose activity change, positive = activation, usual class: activators | 210,000 tested, 2.8% active | AID 1458; also: % of control where 0% means no effect; nearly all actives have a fitted effect of over 55% in size
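qHTS luciferase splicing reporter: luminescence rises when SMN2 exon 7 is included in transfected HEK293 cells. Compound exposure lasted 30-36 h at 37C, with 4.5 mM final sodium butyrate as control, followed by a ONE-Glo read.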
NPC1 prom act: NPC1 promoter activation. 320,000 tested, 2.4% active. Potency, µM (highest dose often 9.22 µM), for inactives: top-dose activation, usual class: activators. AID 485313. Huh7 NPC1 promoter luciferase reporter, 24 h; also: % of control where 0% means no effect; nearly all actives have a fitted effect of over 60% in size
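In 1536-well qHTS, Huh7 cells harboring an NPC1 promoter–luciferase construct received compound for 24 h; activation was quantified by luminescence following luciferase reagent addition.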
Luc counter: counter-screen: inhibitors of Kinase-Glo firefly luciferase; 200,000 tested, 0.28% active; Kinase-Glo luciferase, ATP luminescence, 8 min; Q27757; Potency, µM (titrated, usually from 38.3 µM), without a hit: top-dose activity change, negative = inhibition, most hits filed as inhibitors; also: % is scaled to controls: 0 for no effect and ±100 for the full control effect; nearly all actives have a fitted effect of over 60% in size
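Substrate mix (final 50 mM imidazole pH 7.2, 50 mM KCl, 7 mM MgCl2, 10 uM ATP, 0.01% Tween 20, 0.05% BSA) plus pin-tool compound, then Kinase-Glo detection mix; 8 min ambient, luminescence read.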
Rab9 promoter act: activators of Rab9 promoter. AID 485297. Potency, µM (series often up to 9.22 µM), for the others: at the highest dose activation, negative = inhibition, usual class: activators. 320,000 tested, 2.8% active. Huh7 Rab9 promoter-luciferase reporter, luminescence, 24 h; also: % of control where 0% means no effect; nearly all actives have a fitted effect of over 60% in size
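Luminescence read-out: Huh7 cells stably expressing Rab9-luciferase, treated 24 h with compound at 37 °C, then lysed with luciferase reagent for 10 min at ambient before reading.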
ELG1 genotox: inducers of genotoxicity in HEK293T ELG1-luciferase cells. Potency, µM (top dose mostly 46 µM), inactives show at the highest dose activity change, positive = activation, most hits filed as activators. 330,000 tested, 1.3% active. HEK293T ELG1-luciferase reporter, luminescence, 16 h. AID 504466; also: % of control where 0% means no effect; nearly all actives have a fitted effect of over 60% in size
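Luminescence read-out: rising ELG1-luciferase signal, reflecting elevated ELG1 protein under genetic stress, flags genotoxic compounds. Cells were treated for 16 hr at 37 °C before ONE-Glo detection.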
* marks the source's active call; other numbers are inactive results; ? = inconclusive; / = not tested or not shown. Calls follow the shape of the dose curve; as a rule, active = well fitted curve in the direction sought with a large enough effect; inconclusive = small, poorly fitted or top-dose-only effect, or another doubt; inactive = no such curve, though single readings can be large; an effect the other way counts as inactive or inconclusive. Potency is read from the fitted curve at half-maximal effect.

SMILES	FLuc counter	SMN2 splice enh	NPC1 prom act	Luc counter	Rab9 promoter act	ELG1 genotox
CCC(Cn1nnc2ccccc2c1=O)NC(=O)Nc1cc(C)cc(C)c1 (stereo unspecified)	-10%	-3%	/	/	/	/
CCCOc1ccc(-c2nnc(N)s2)cc1	7.6µM*	?	?	-4%	?	18µM*
O=C(CSc1nnc(-c2ccco2)o1)c1ccccc1	?	6%	?	-3%	?	8%
COc1ccc(NC(=O)c2c(NC(=O)C(F)(F)F)sc3c2CCCCC3)cc1	13µM*	-56%	/	/	/	/
COc1ccc(/C=C2\CCc3ccccc3C2=O)cc1OC	5.4µM*	-25%	2%	-6%	4%	17%
Cc1ccccc1Cn1c(SCc2ccc(C(=O)N3CCCCC3)cc2)nc2ccncc21	?	-64%	/	/	/	/
CC(C)(C)c1ccc(C(=O)NCCOc2ccccc2F)cc1	0.27µM*	/	16%	/	?	0.73µM*
CCSc1nc2c([nH]c3ccccc32)c(=O)n1-c1ccc(OC)cc1	1%	/	/	/	/	/
COc1cc(CNc2ncn[nH]2)ccc1OCc1cccc(C)c1	19µM*	/	?	2%	?	?
Cc1cccc(-c2cc3nc4c(c(N5CCCC(O)C5)n3n2)CCC4)c1 (stereo unspecified)	-17%	-22%	0%	0%	-3%	-15%
CCC1CCCCN1C(=O)CSc1nnc(-c2ccc(Cl)cc2)o1 (stereo unspecified)	-15%	-45%	1%	1%	1%	-5%
O=c1[nH]c2ccccc2cc1-c1noc(-c2cccnc2)n1	?	-5%	23%	-1%	24%	-2%
COc1ccc(C(=O)N/N=C/c2cccc3cccnc23)cc1	7.6µM*	-14%	-4%	-5%	-10%	2%
C/C(=N\NC(=O)COc1ccc(C(C)(C)C)cc1)c1ccc(-n2ccnc2)cc1	0.38µM*	?	28%	1%	?	16%
Cc1cc(C)n(-c2ccc(C(=O)Nc3ccc(S(=O)(=O)N(C)C)cc3)cc2)n1	4%	-68%	-2%	1%	0%	-7%
Cc1cc(C(=O)O)c(C)n1-c1ccccc1	5%	-10%	4%	2%	-1%	1%
COc1ccc(C(=O)Nc2ccc(C(=O)Nc3cccc(C)c3)cc2)cc1	3%	/	-8%	/	-11%	13µM*
C#CCSc1nnc(-c2sc(-c3ccccc3)nc2C)n1C	?	-18%	5%	1%	16%	1%
Cc1cc(C)nc(-n2nc(C)c(Sc3ccc(F)cc3)c2N)n1	11µM*	16µM*	2.5µM*	-15%	3.5µM*	?
Cc1cc2nc(-c3ccc(SCC(=O)N4CCc5ccccc54)nc3)[nH]c2cc1C	0.13µM*	2.5µM*	1.1µM*	-27%	0.5µM*	?
COc1ccccc1NC(=O)c1oc2ccccc2c1NC(=O)C1CCCCC1	2%	6%	/	/	/	/
COc1ccc(CCNC(=O)COC(=O)c2ccc(C)s2)cc1	-5%	/	-1%	/	0%	1%
CCOCCCNC(=O)C1CCN(c2nc3ccc(C)cc3[nH]2)CC1	0%	/	/	/	/	/
CN(C)S(=O)(=O)c1cccc(NC(=S)NC23CC4CC(CC(C4)C2)C3)c1	2%	/	-1%	/	-1%	-17%
Cc1cc(-c2ccc(N=Nc3c(S(=O)(=O)O)cc4cc(S(=O)(=O)O)cc(N)c4c3O)c(C)c2)ccc1N=Nc1c(S(=O)(=O)O)cc2cc(S(=O)(=O)O)cc(N)c2c1O	21µM*	/	-13%	/	-12%	-44%
SMILES	FLuc counter	SMN2 splice enh	NPC1 prom act	Luc counter	Rab9 promoter act	ELG1 genotox
CC(=O)Nc1ccc(/C=C2\Sc3ccccc3C2=O)cc1	0.38µM*	/	-6%	/	13%	?
Cc1ccc(NS(=O)(=O)c2c(C)noc2C)cc1	1%	/	-4%	/	-7%	1%
Cc1ccc(NC(=O)Nc2cnccn2)cc1	17µM*	/	?	/	?	?
COc1ccc(CCN(C)C/C=C/c2ccccc2[N+](=O)[O-])cc1OC	2%	/	-3%	/	-2%	-1%
CCn1ncc(/C=C2/SC(=S)NC2=O)c1C	15µM*	13%	1%	-1%	2%	-1%
Cn1c(/C=C/c2ccccc2)nc2ccccc2c1=O	?	/	?	/	?	5%
